Test results: ChEMBL document CHEMBL4513216, “Probing the Open Global Health Chemical Diversity Library for Multistage-Active Starting Points for Next-Generation Antimalarials” (ACS Infect Dis, 2020)
Out of some 68,000 compounds screened, about 2,700 (4%) showed an effect of 50% or more. The sample holds strong results, similar compounds and a random draw of the others, so the mix is not that of the screen.

tested on: Plasmodium berghei; test: Screen against P. berghei liver stage (PbLuc), transformed with Luciferase, at 2uM; assay type: functional, HepG2; conditions: tested at 2 uM

Compound	INHIBITION
CCc1ccc(S(=O)(=O)Nc2ccn(CC(=O)OC)n2)cc1	11.9%
COCCN1C[C@@H]2CC[C@H]1CN(Cc1cc(=O)c3cc(C)ccc3[nH]1)C2	-23.58%
Cc1cc(C)cc(OCC(=O)N2CCC2)c1	16.8%
COc1ccc(CN(Cc2cc(C)no2)C2CC2)cc1	-16.88%
Cc1ccc(S(=O)(=O)N2CCCCC(N3CCN(C)CC3)C2)cc1F (configuration not stated)	50.3%
CC1CCN(C(=O)[C@H]2CC[C@@H]3[C@@H](CCN3Cc3nccs3)O2)CC1	53.46%
CN(C)C(=O)[C@@H]1CC[C@@H]2[C@@H](CCN2Cc2nccs2)O1	6.66%
CS(=O)(=O)Cc1cc(F)ccc1NCc1nnsc1Cl	-13.68%
CCCNC(=O)CN1CCOC(c2ccc(Br)cc2)C1 (configuration not stated)	15.82%
CCc1nc(CN2CCN(C(=O)c3cc(C)no3)CC2)cs1	36.73%
CSc1ccc(C(CC(=O)O)NC(=O)c2cc(C)on2)cc1 (configuration not stated)	-70.44%
CC(C)C(=O)N1CCC2(CN(CC3CCCC3)C2)C1	0.32%
O=C(NC1CC1)C1CN(c2nc3ccccc3s2)CCN1 (configuration not stated)	-17.07%
Cc1cnc(CN(C)Cc2cccc(OC(F)(F)F)c2)cn1	8.59%
O=C(Cc1cccs1)NCC(=O)Nc1cn[nH]c1	28.49%
CCn1cc(NC(=O)NCc2ccc(CN3CCOCC3)cc2)cn1	17.39%
O=C1CCC2(CCC(NCc3ccsc3)CC2)N1Cc1ccccc1 (configuration not stated)	31.5%
CC(C)c1nccn1C1CCCN(C(=O)c2ccc3nncn3c2)C1 (configuration not stated)	72.31%
Cc1ccc(CN(CCCn2ccnc2)Cc2ccccc2O)s1	-43.99%
CC(C)c1nn(C)c(N(C)C)c1CNCCC(=O)NC1CCCC1	-0.64%
COC[C@@]12CCO[C@@H]1CCN(C(=O)COc1ccc(C)cc1)C2	-42.87%
Cn1cc(CNC2CCCN(Cc3noc(C4CC4)n3)C2)cn1 (configuration not stated)	2.08%

Compound	INHIBITION
CC(=O)N1CCOC2(CCN(C(=O)c3cnoc3C)CC2)C1	-21.09%
CS(=O)(=O)Cc1nc(CN2CCOc3ccccc3C2)cs1	33.9%
Cc1nc(C)n(CC2CCCCN2CC(=O)Nc2cc(C)on2)n1 (configuration not stated)	64.16%
CN(C)CC1CN(c2ncnc3ccsc23)CCO1 (configuration not stated)	44.6%
O=C(O)C1CCCN(C(=O)CCn2ccc3c(Cl)cccc32)C1 (configuration not stated)	-23.9%
COC(=O)C1CN(CC(=O)Nc2cc(F)ccc2F)c2ccccc21 (configuration not stated)	16.95%
CN1CCOC(C(=O)N(C)c2ccc3c(c2)CCO3)C1 (configuration not stated)	-30.56%
O=C(NCC1CCCCC1)N1C[C@@H]2C[C@@H]1CN2	-3.1%
Clc1ccccc1-c1nnc(CNCCn2cccn2)o1	49.35%
O=C(CC1CCCC1)NCCS(=O)(=O)N1CCN(c2ccccn2)CC1	-40%
CCS(=O)(=O)N1CCc2ccc(NC(=O)Nc3ccccc3C)cc21	-7.56%
Cc1ccc(CN2CCCn3nnc(COCCN(C)C)c3C2)s1	23.14%
O=C(c1ccco1)N1CCC2(CCCN(c3ncccn3)C2)C1 (configuration not stated)	-18.02%
Cc1n[nH]c(C)c1CCCNCc1cn(CCC(N)=O)c2ccccc12	42.2%
Cc1ccc(CNC(=O)Cn2c(=O)c3cccnc3n2C)cc1F	16.93%
CN(CCCSc1ccccc1)C(=O)Cn1ncc(N(C)C)cc1=O	8.2%
OC(CN1CCN(CCOCC(F)(F)F)CC1)c1ccccc1 (configuration not stated)	25.35%
Cc1cccc(CN2CCc3c(nc(N4CCC(C)CC4)[nH]c3=O)C2)n1	23.94%
Cc1ccc(CN(Cc2ccccn2)C(=O)[C@H]2CC[C@@H](N)C2)s1	26.74%
Cc1cnc(N2CC[C@@H]3O[C@@H](COCc4ccccn4)CC[C@@H]32)nc1	-7.26%
COc1cccc(OCC(=O)NS(=O)(=O)c2ccc(C)s2)c1	51.21%
Cc1c(C(=O)N2CC(O)C2)nnn1-c1cccc2cnccc12	50.31%

Compound	INHIBITION
CCCC1COCCN1Cc1ccc(NC(C)=O)cc1 (configuration not stated)	48.17%
CCc1cc(N2CCC(n3cc(C(=O)NC4CC4)nn3)CC2)ncn1	52.66%
CCc1nc(C)c(CN2CCN(c3ncnc4c(C)csc34)CC2)[nH]1	-3.25%
Cc1cc(-c2nccn2CCN2CCCCC2CO)oc1C (configuration not stated)	47.04%
CCCn1nc(C2CCNCC2)n(Cc2ccccc2)c1=O	26.92%
Cc1ccc(Nc2nccc(C3CCN(CC(N)=O)C3)n2)nc1 (configuration not stated)	85.75%
CC(C)COC[C@@H]1CC[C@H]2[C@H](CCN2C(=O)c2ccncc2F)O1	31.08%
Cc1cc(C(F)(F)F)nc(N2CCN(Cc3nccn3C)CC2)n1	10.91%
Cc1cncc(C2CCCN(C(=O)c3cnco3)C2)n1 (configuration not stated)	-10.44%
CN(C)C(C(=O)N1CCN(CCn2cccc2)CC1)c1ccc(F)cc1 (configuration not stated)	31.51%
CCOC(=O)C1CCN(C(=O)CN2CCCC2c2ccccc2C)CC1 (configuration not stated)	-16.19%
COC(=O)c1c(C(F)(F)F)cnc(OC)c1Cl	53.54%
CCc1ncc2c(n1)CN(Cc1nnc(C(C)C)o1)CC2	46.76%
CC(c1ccco1)N(C(=O)c1cccc(C#N)c1)C1CC1 (configuration not stated)	32.93%
CCC1=NN2C(=N)C(=Cc3cccn3-c3ccc(Cl)cc3)C(=O)N=C2S1	-3.11%
CCOc1ccc(Br)cc1C1CCCCN1 (configuration not stated)	-0.44%
Cc1ccccc1C1(CNC(=O)CCN2C(=O)CCC2=O)CC1	26.76%
CC(C)(O)CSCCNC(=O)c1cc(F)ccc1F	35.56%
CC(Cn1cccn1)NC(=O)NCCc1cccs1 (configuration not stated)	-26.87%
CCCS(=O)(=O)N1CCC2(CCCN(Cc3cccc(F)c3F)C2=O)C1 (configuration not stated)	50.59%
Cc1ccc(OCCN(C)Cc2nc3c(cnn3C)c(=O)[nH]2)cc1	78.42%
CC(C)(CO)CCCNC(=O)NC1(c2ccccc2F)CC1	-3.66%

Compound	INHIBITION
CN(C)S(=O)(=O)c1csc(C(=O)N2CCSCC2)c1	68.33%
Cc1cc(NC(=O)c2ccc(F)cc2Cl)n(C)n1	56.53%
CC(NCCN1CCN(C(=O)C2CCCC2)CC1)c1ccccn1 (configuration not stated)	-21.99%
Cc1ccc(S(=O)(=O)NC(=O)CCC(F)(F)F)cc1N(C)C	3.39%
Cc1ccc(C(=O)N2CCC3(CC2)CCN(CCN(C)C)C3=O)cn1	39.92%
Cc1nn(C)c(N2CCOCC2)c1CNC1CCC(O)CC1 (configuration not stated)	-5.7%
Cc1cc(C)nc(NCCC(=O)NCCn2ccnc2C)n1	28.4%
O=C(N1CCCC(n2cncn2)C1)C1(c2ccccc2F)CCCC1 (configuration not stated)	-15.28%
COCc1cc(N2CCc3onc(-c4cccc(OC)c4)c3C2)ncn1	5.28%
N#Cc1cccc(S(=O)(=O)N2CCCCC2CCN2CCCC2)c1 (configuration not stated)	-8.84%
COc1ccc(C2=Nn3c(CCCN)nnc3-c3ccccc3C2)cc1	6.9%
Cn1cnc2c1CCN(Cc1cccc(C(N)=O)c1)C2	74.87%
CC(=O)N[C@@H]1CN(C2CCN(c3ccccc3F)CC2)C[C@H]1C(C)C	7.67%
COCCOCC(=O)N1CCC(O)(c2ccc3nc(C)ccc3c2)CC1	-3.38%
O=C(CN1CC(c2nc(-c3ccco3)no2)C1)NCC1CCCO1 (configuration not stated)	23.01%
CS(=O)(=O)NCCCN1CCCC1c1ccsc1 (configuration not stated)	51.46%
CC(C)=CCN1CCN(C(=O)CSc2ccccn2)[C@H]2CS(=O)(=O)C[C@H]21	64.9%
Clc1ccc(C2(CNC3=NCCN3)CCCCC2)cc1	35.46%
CC(C)CN1CCC2(COCc3cnc(-c4ccccc4)nc32)C1 (configuration not stated)	5.22%
O=S(=O)(N1CCC(n2cccc2)CC1)N1CCCC1c1ccco1 (configuration not stated)	50.59%
O=C(CS(=O)(=O)C1CCCC1)NC1CCCc2cc(OC(F)F)ccc21 (configuration not stated)	14.88%
COC(=O)c1ccc(/C=C/c2ncc(C(=O)O)s2)cc1	-39.34%

Compound	INHIBITION
CC(=O)c1c(F)cccc1NCC(O)C1CC1 (configuration not stated)	31.96%
Cc1nc(N(C)C)nc2c1COCC21CCN(CC2CC2)C1 (configuration not stated)	-54.51%
COCCCN1C(=O)CC[C@H]2CN(Cc3ncc[nH]3)CC[C@H]21	50.59%
CC(C#N)NS(=O)(=O)c1cccc(C(C)C)c1 (configuration not stated)	69.67%
CSCC(=O)N(C)Cc1ccc(N(C)C)cc1	-20.68%
O=C(c1cncc(NCC2COc3ccccc3C2)n1)N1CCOCC1 (configuration not stated)	10.77%
Cc1cc(N2CCN(Cc3ccsc3)C(CCO)C2)nc(N)n1 (configuration not stated)	34%
Cc1cc(Cl)ccc1C(=O)N1C[C@H](C2CC2)[C@@H](N)C1	60.42%
NCc1cccc(-c2cccnc2C(=O)NCCCN2CCOCC2)c1	3.63%
CC(C)(C)c1nc(CN2CCOC(Cn3cncn3)C2)cs1 (configuration not stated)	-5.09%
CCOCC1CN(Cc2cnn(C)c2)Cc2ncn(C)c21 (configuration not stated)	-20.41%
CN(Cc1nnc(C2CC2)n1C)C1CCN(CCc2ccncc2)C1 (configuration not stated)	-0.45%
CN1C(=O)c2ccc(C(=O)N(Cc3cnn(C)c3)C3CC3)cc2C1=O	21.14%
O=C(CC1CCCC1)N1CCOC(c2nc(-c3ncccn3)no2)C1 (configuration not stated)	57.82%
Cc1cn2nc(N3CCN(Cc4c(C)noc4C)CC3)sc2n1	-4.99%
CC(CNC(=O)c1c[nH]nn1)Oc1ccccc1Br (configuration not stated)	67.83%
CC(C)(C)c1ncc(C(=O)NCCSc2ccccn2)c(O)n1	68.02%
CCc1nc2ccccc2c(=O)n1CC1(O)CCN(C(=O)C2CC2)CC1	29.89%
CCc1nc(CN2CCCN(C(=O)CCc3ccco3)CC2)cs1	44.12%
